Source: PubChem BioAssay (NCI)
The panel holds about 83,000 compounds, 20% with a hit somewhere; the sample as a whole holds those more often.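 Cell lines were cultured in 96-well plates, exposed to a single compound concentration, and assessed for percent growth 48 hours later.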 Unmarked numbers belong to inactive results. Calls of active or inactive are those of the source.

system: OVCAR-8 ovarian; assay: NCI-60 one-dose screen, 48 h (100 = growth as untreated, 0 = no growth, -100 = all killed); settings: 10 µM unless noted
Experimental: Growth inhibition of the OVCAR-8 human tumor cell line is measured as a screen for anti-cancer activity. Cells are grown in 96 well plates and exposed to the test compound for 48 hours. Compounds are tested at a single concentration, which is 10^-5 M for most compounds. The reported endpoint is percent growth (GI% or GIPRCNT), where numbers from 0 - 100% represent growth inhibition, and numbers from -100% - 0 represent cell death. For example, a value of 40 represents 60% growth inhibition. A value of 0 means no net growth occurred over the course of the experiment. A value of -40 indicates 40% of cells at the beginning of the experiment died by the end of the experiment. A value of -100 means all cells are dead at the end of the experiment.
NCI-60 Human Tumor Cell Lines Screen was performed using the standard one-dose NCI protocol, which is described in more detail at https://dtp.cancer.gov/discovery_development/nci-60/default.htm.
Compounds with GIPRCNT values below 10 were considered active. Activity score was based on GIPRCNT using the following formula: […]
Score is 0 for GIPRCNT values of 100 or above, 50 for GIPRCNT values of 0, and 100 for GIPRCNT values of -100.

| SMILES | growth |
| --- | --- |
| CC(C)(C)OC(=O)N1C/C(=C\c2ccccc2)C(=O)/C(=C/c2ccccc2)C1 | 96.5% |
| COc1cc(-c2c3c(cn2CCN2CCCCC2)-c2oncc2CC3)cc(OC)c1OC | 101% |
| COc1cccc(CNC(=O)c2cccc(C3CC(=O)c4c(cc(OC)c(OC)c4OC)O3)c2)c1 (stereo not given) | 67.1% |
| CCCCS(=O)(=O)c1cc(Nc2ccc(O)c3c2C(=O)c2ccccc2C3=O)ccc1C | 86.6% |
| Cc1c(O)c(N=Nc2ccc(C(=O)O)c(O)c2)c2ccccc2c1O | 96.9% |
| O=Nc1ccc(O)c2ccccc12 | 7.56% (active) |
| O=C(CCCC(=O)Nc1ccc(Cn2nnc3cc(Cl)c(Cl)cc32)cc1)Nc1ccc(CN2N=NC3C=C(Cl)C(Cl)=CC32)cc1 (stereo not given) | 76.3% |
| CCCCCN1CCN(C(CC(=O)c2ccccc2)C(=O)c2ccccc2)CC1 (stereo not given) | 101% |
| Nc1nc2c(c3cnccc13)C(c1ccc(Cl)c(Cl)c1)Cc1cnccc1-2 (stereo not given) | 9.87% (active) |
| CCC(C)(CC)c1ccc(O)c(C)c1 | 109% |
| C/C=C(/C)C(=O)OC1C=C(CO)C(=O)C(OC(=O)C2(C)OC2C)C1C(C)C (stereo not given) | 4.08% (active) |
| O=C(Oc1ccccc1)c1ccccc1Cl | 104% |
| Oc1ccc2ccccc2c1/C=N\Nc1ccccn1 | 14.5% |
| COc1nc(OC)nc(-c2cc(-c3cc(OC)c(OC)c(OC)c3)no2)n1 | 98.3% |
| COc1cccc(-c2cc(-c3cc4ccccc4oc3=O)nc(N)n2)c1 | 111% |
| COc1ccc(C2=NN(C(=O)c3cc(-c4ccc(C)cc4)nc4ccccc34)C(c3cc(-c4ccccc4)nn3-c3ccccc3)C2)cc1 (stereo not given) | 93.3% |
| N#CCc1ncc(-c2ccc(C(F)(F)F)cc2)c(NC2CCCCCC2)n1 | 26% [100 µM] |
| COC(=O)/C=C1/CCCCC1(C)C(=O)OC (stereo not given) | 98.4% |
| O=C(Nc1ccc(Cl)cn1)C1(c2ccccc2)CCCCC1 | 113% |
| CCCCCc1ccnc(CC(=O)c2ccc(OC)cc2)c1 | 86.1% |

| SMILES | growth |
| --- | --- |
| O=C(NCCO)C(F)(F)F | 103% |
| CC1(C)CC(=O)C2=C(C1)Oc1nc(N)c(C#N)c(N)c1C2c1ccc(F)cc1 (stereo not given) | 106% |
| CC([C@H]1CC=C2C3CCC4=C[C@@H](N(C)C)CC[C@]4(C)C3CC[C@@]21C)N(C)C (stereo not given in full) | 85.3% |
| CC(=O)CCS(=O)c1ccccc1 (stereo not given) | 104% |
| O=C(NC1CCN(Cc2ccccc2)CC1)c1cc(-c2cccnc2)nc2ccc(Cl)cc12 | 77.5% |
| CC(CCN1CCN(CCC(C)CC(C)(C)C)C1CC(C)CC(C)(C)C)CC(C)(C)C (stereo not given) | 89.8% |
| COc1ccc(/C=C2\SC(=O)N(Cc3cc(=O)oc4ccc(OC)cc34)C2=O)cc1 | 95.4% |
| Nc1nc(-c2cccc(Br)c2)cc(-c2cc3ccccc3oc2=O)n1 | 97.2% |
| CCn1cc(C(=O)O)c(=O)c2cc(F)c(N3CCN(S(=O)(=O)c4ccc(Cl)cc4)CC3)cc21 | 12.6% |
| CC1(c2ccc(Br)cc2)NC(=O)NC1=O (stereo not given) | 97.9% |
| O=C(Nc1ccc(-n2cc(-c3ccncc3)c(-c3ccc(Cl)c(O)c3)n2)cc1)Nc1cc(C(F)(F)F)cc(C(F)(F)F)c1 | 18.2% |
| COc1ccc(-c2nc(SCC(C)C)nc(Nc3ccccc3)c2C#N)cc1 | 74.4% |
| O=C(Nc1ccccc1)Nc1ccc(Nc2ncnc3sc4c(c23)CCCC4)cc1 | 107% |
| COc1ccc(/C=C/C(=O)/C=C/c2cc3ccccc3[nH]c2=O)cc1 | -11.8% (active) |
| COc1cc(-c2nn(-c3ccc(NC(=O)c4ccc(Cl)c(C(F)(F)F)c4)cc3)cc2-c2ccncc2)ccc1Cl | 49.2% |
| Cc1ccc2c(c1)C(=O)CCS2 | 100% |
| CCC(C)CC(N)O (stereo not given) | 107% |
| CC(C)(CNC1CCCCC1)OC(=O)c1ccccc1 | 101% |
| CCCCCCCCCCCCOC(=N)N(C)C | 98.9% |
| O=C(N/N=C/c1cc(Cl)ccc1O)C(=O)N/N=C/c1cc(Cl)ccc1O | 60.8% |
